# G9a block – blocks human histone lysine methyltransferase G9a. 8.8% of 350,000 active. G9a H3K9 monomethylation, AlphaScreen, 2 h. Q96KQ7. Potency, µM (series often up to 102 µM), for inactives: at the top dose activity, negative = inhibition, actives largely listed as inhibitors. AID 504332; note: potency is the fitted concentration of half-maximal effect; % is set by controls: 0 for no effect and ±100 for the full control effect; nearly all actives have a fitted effect of over 75% in size
#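 Signal arises when biotinylated H3K9 peptide, once monomethylated, bridges streptavidin donor and antibody-captured acceptor beads. Enzyme at 20 nM was preincubated 15 min with test compounds; peptide 500 nM and SAM 20 uM then reacted for 2 h.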
# BAZ2B inh – blocks human BAZ2B; Q9UIF8; AlphaScreen BAZ2B-H3K14Ac peptide displacement; Potency, µM (doses to about 114 µM), without a hit: at the highest dose activity change, negative = inhibition, actives largely listed as inhibitors; 4.4% of 360,000 active; note: potency is the fitted concentration of half-maximal effect; % is set by controls: 0 for no effect and ±100 for the full control effect; nearly all actives have a fitted effect of over 60% in size
#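 BAZ2B (50 nM) with biotin-H3(5-23)K14Ac peptide (50 nM) in PBS pH 7.4, 0.01% Tween-20, preformed 30 min, then compound 30 min at room temperature; top concentration 110uM. AlphaScreen streptavidin donor/nickel chelate acceptor beads (10 ug/mL final), 20 min dark, signal read.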
# HP1b binding inh – blocks HP1-beta chromodomain binding to methylated histone tails; P83916; AlphaScreen HP1-beta / biotin-H3K9me3 peptide binding; Potency, µM (series often up to 114 µM), without a hit: at the top dose activity change, negative = inhibition, hits mostly inhibitors; 0.56% of 390,000 active; note: potency is the fitted concentration of half-maximal effect; nearly all actives have a fitted effect of over 70% in size
# Target sequence (P83916 whole entry, looked up): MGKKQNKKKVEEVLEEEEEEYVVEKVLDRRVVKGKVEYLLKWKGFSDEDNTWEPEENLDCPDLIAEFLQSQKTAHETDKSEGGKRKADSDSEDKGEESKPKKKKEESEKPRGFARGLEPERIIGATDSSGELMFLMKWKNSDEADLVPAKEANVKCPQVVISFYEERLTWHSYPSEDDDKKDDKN
#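 HP1-beta protein (50 nM final) preincubated 30 min at room temperature with biotinylated H3(1-18)K9me3 peptide (50 nM) in PBS pH 7.4, 0.01% Tween-20, then compound added for 30 min. AlphaScreen streptavidin donor/nickel chelate acceptor beads (10 ug/mL final), 30 min dark, luminescence read.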
# PI5P4K alpha inh – PI5P4K alpha (human) kinase inhibition. max response, %. PI5P4Kalpha enzyme, ADP-Glo luminescence, 60 min; active compounds read low. 1.2% of 330,000 active. AID 652105. P48426; active = max response of -50% or lower; inconclusive = between -30% and -50%; inactive = -30% or higher; note: value at the top dose of about 77 µM; % is set by controls: 0 for no effect and ±100 for the full control effect
# Target sequence (P48426 whole entry, looked up): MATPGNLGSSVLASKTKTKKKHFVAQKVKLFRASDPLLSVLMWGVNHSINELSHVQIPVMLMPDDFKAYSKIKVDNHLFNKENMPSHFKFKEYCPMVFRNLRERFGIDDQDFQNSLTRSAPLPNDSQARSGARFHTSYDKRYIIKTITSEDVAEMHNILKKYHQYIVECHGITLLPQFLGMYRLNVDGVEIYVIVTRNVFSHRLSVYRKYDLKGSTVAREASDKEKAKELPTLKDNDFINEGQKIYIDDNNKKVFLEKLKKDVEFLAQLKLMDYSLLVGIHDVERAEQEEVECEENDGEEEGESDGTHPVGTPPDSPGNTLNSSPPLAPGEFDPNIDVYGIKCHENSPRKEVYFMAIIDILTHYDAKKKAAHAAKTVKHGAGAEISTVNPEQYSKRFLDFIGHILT
#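 qHTS, 1536-well: enzyme/substrate mix, compound by pin tool, 5 microM ATP final; RT 60 min; ADP-Glo reagents 1 (45 min) then 2 (30 min); luminescence.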
# JMJD2A Tudor inh – blocks the human JMJD2A Tudor domain; Potency, µM (top dose mostly 114 µM), for the others: top-dose activity change, negative = inhibition, hits mostly inhibitors; 4.4% of 390,000 active; O75164; AlphaScreen JMJD2A-Tudor / H3K4me3 peptide binding; note: potency is the fitted concentration of half-maximal effect; % is set by controls: 0 for no effect and ±100 for the full control effect; nearly all actives have a fitted effect of over 50% in size
# L3MBTL1 block – L3MBTL1 (human) inhibition; AlphaScreen L3MBTL1–H3K9me1 peptide binding; Potency, µM (doses to about 57.1 µM), for the others: top-dose activity, negative = inhibition, most hits filed as inhibitors; 0.66% of 230,000 active; AID 485360; note: potency is the fitted concentration of half-maximal effect; % is set by controls: 0 for no effect and ±100 for the full control effect; nearly all actives have a fitted effect of over 60% in size
#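 AlphaScreen proximity signal between nickel-chelate acceptor and streptavidin donor beads (final 10 ug/mL) reports binding of 50 nM L3MBTL1 to 75 nM biotin-H3 K9me1 peptide; complex incubated with compounds 30 min at room temperature; cefsulodin titration as control.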
# * marks the source's active call; other numbers are inactive results; u = inconclusive; x = no result shown; [ ] = another dose, or the depositor's remark. Rows were chosen to be rich in hits. Some 11% of all compounds tested hit in one or more screens of this group. Unless noted, calls come from the whole dose curve; as a rule, active = well fitted inhibition curve with a large enough effect; inconclusive = small, poorly fitted or top-dose-only effect; inactive = no such curve, though single readings can be large or run the other way.
SMILES,G9a block,BAZ2B inh,HP1b binding inh,PI5P4K alpha inh,JMJD2A Tudor inh,L3MBTL1 block
O=C(O)CN1C(=O)/C(=C\c2cccc(OCc3ccc(F)cc3)c2)SC1=S,44.7µM*,u,-8.7%,-1.4,u,x
COC(=O)c1cc2oc3ccccc3c2n1CC(=O)Nc1cccc(SC)c1,-0.2%[59 µM],-0.3%,6.7%,x,-16.4%,x
Cc1nc(C)c(-c2csc(Nc3ccc(O)cc3C)n2)s1,-1.4%[59 µM],-4.6%,15.0%,-3.1,-30.3%,2.3%
Cc1ccccc1Cn1c(=O)n(CCCCC(=O)NCc2ccc3c(c2)OCO3)c(=O)c2ccccc21,-2.2%[59 µM],2.3%,41.1%,x,3.1%,x
O=C(COC(=O)c1ccccc1Br)Nc1cc(S(=O)(=O)N2CCOCC2)ccc1N1CCCC1,14.1µM*,u,-1.2%,-9.6,-15.5%[57.1 µM],-20.6%
CN(C)c1ccc(/C=C/C(=O)c2cc(Cl)ccc2O)cc1,3.98µM*,6.31µM*,u,24.1,12.6µM*,31.6µM*
Cc1ccc(Cl)cc1NC(=O)Cn1cc2c(n1)CCCCC2,14.5%[59 µM],-1.4%,23.7%,x,-5.7%,x
CC(C)(C)OC(=O)N1CCC(c2c(C(=O)NCc3ccccc3)cnn2-c2cccc(F)c2)CC1,-22.6%[59 µM],7.6%[57.1 µM],-4.7%,x,-34.3%,x
O=C(Nc1nc(-c2cccs2)cs1)c1ccco1,u,-28.0%,16.0%,-1.7,-16.9%,-4.6%
N#Cc1cnn(-c2ccc(F)cc2)c1N,x,-4.7%,37.4%,-51.6*,-13.1%,8.1%
CCOC(=O)C1=C(O)/C(=C\c2ccc(CNC(=O)C(=O)Nc3ccccc3)o2)N=C1C,u,56.2µM*,0.8%,-64.7*,u,x
O=C(Nc1cc(Cl)ccc1-n1cncn1)C1CC1,-21.2%[12.7 µM],-38.0%,31.0%,6.5,-8.5%,-2.2%
O=C(NCc1ccco1)C1CN(S(=O)(=O)c2ccccc2)CCN1S(=O)(=O)c1ccccc1 (centres undefined),u,3.4%,16.0%,x,-14.9%,-2.3%
Cc1cc(C(=O)OCC(=O)NC(=O)C2CCCCC2)ccc1[N+](=O)[O-],x,x,19.9%,x,-7.1%,x
CN(CC1CCCO1)S(=O)(=O)c1ccc(C(=O)Nc2nc(-c3ccccn3)cs2)cc1 (centres undefined),4.1%,28.2µM*,16.9%,-0.4,50.1µM*,31.6µM*
Cc1cccc(-c2sc(Nc3ccccc3)n[n+]2-c2ccc(F)cc2)c1,35.5µM*,-1.3%,30.4%,-2.4,-31.7%,-1.7%
Cc1cccc(S(=O)(=O)c2c(N)n(/N=C/c3ccco3)c3nc4ccccc4nc23)c1,-40.2%[59 µM],-30.1%,-5.1%,x,-23.7%,-14.8%
COc1ccccc1N1CCN(S(=O)(=O)c2ccc([N+](=O)[O-])cc2)CC1,x,x,x,1.8,x,x
CCN1CCN(c2ccc(NC(=O)COc3ccccc3Cl)cc2)CC1,-26.3%,-1.7%,16.2%,1.6,-18.0%,-6.6%
CC(C)(C)c1ccc(OCCC(=O)Nc2cccc(S(=O)(=O)N3CCCC3)c2)cc1,3.55µM*,3.7%,17.3%,-1.6,-15.2%,-9.2%
COc1cc(C(CC(=O)Nc2cccc(C(C)=O)c2)N2Cc3ccccc3C2=O)cc(OC)c1OC (centres undefined),-10.6%[59 µM],-8.3%,27.7%,x,-12.4%,x
OC1(c2cccs2)CN(c2ccc(Br)cc2)C2=[N+]1CCCS2 (centres undefined),-36.2%,-14.4%,37.2%,0.2,-19.5%,3.6%
COc1ccc(OC)c(NC(=O)CSc2nccn2Cc2ccco2)c1,50.1µM*,-36.3%,-3.4%,3.8,-33.0%,x
Cc1ccc(/C=N/Nc2ccc(F)cc2)s1,50.1µM*,u,-7.9%,7.2,u,x
COc1ccc(CCn2c3c(c(=O)[nH]c2=O)C(NC(=O)c2ccccc2F)(C(F)(F)F)C(=O)N3)cc1OC (centres undefined),9.1%[59 µM],1.7%,28.3%,x,10.7%,x
SMILES,G9a block,BAZ2B inh,HP1b binding inh,PI5P4K alpha inh,JMJD2A Tudor inh,L3MBTL1 block
COc1ccc(-c2cc(C3CCN(C(=O)OC(C)(C)C)CC3)[nH]n2)cc1,2.7%,-13.3%,-14.5%,-13.2,u,-4.8%
Cc1cccc(NC(=O)CSc2nnc(-c3ccco3)c(-c3ccco3)n2)c1,8.91µM*,50.1µM*,u,-61.3*,39.8µM*,u
COc1ccc(-c2nc3ccc(NC(C)=O)cc3c(=O)n2Cc2cccc(Cl)c2)cc1COc1ccc(NC(C)=O)cc1,x,x,-4.9%,x,79.4µM*,x
CCOc1ccccc1NC(=O)Cn1cnc2c1c(=O)n(C)c(=O)n2C,-5.1%[59 µM],0.3%,15.3%,x,-20.3%,x
CCOc1ccc(CC(=O)Nc2ccc3nc(N4CCCCC4)cc(C)c3c2)cc1OCC,-11.9%[59 µM],-10.0%,22.0%,x,-22.0%,x
O=C1C2C3C=CC(C3)C2C(=O)N1CNc1ccc(O)cc1 (centres undefined),2.24µM*,44.7µM*,x,x,x,u
Cc1cccc(N2CCC(N3CCN(C4CCCCC4)C(CCO)C3)CC2)c1C (centres undefined),15.8µM*,44.7µM*,17.8%,6.6,-1.4%,15.8µM*
O=C(CN1c2ccccc2S(=O)(=O)c2ccccc21)Nc1ccccc1Cl,6.0%[59 µM],-16.9%,u,x,-29.0%,x
Cc1cccc(NC(=O)C(C)SCc2nc3sc4c(c3c(=O)[nH]2)CCCC4)n1 (centres undefined),56.2µM*,1.1%,30.3%,u,-19.3%,-10.8%
O=S(=O)(c1ccc(Cl)s1)N1CCN(CCc2ccccc2)CC1,x,-11.8%,28.1%,-1.6,-6.9%,x
O=C(CCNC(=O)c1ccc(Br)cc1)Nc1cccc(S(=O)(=O)N2CCCC2)c1,44.7µM*,-0.8%,1.6%,-1.9,-20.7%,u
Cc1ccccc1OCC(=O)Nc1cccc(C(=O)OCc2cc(=O)n3c(C)csc3n2)c1,-5.5%[59 µM],-4.4%,-2.3%,x,-19.5%,x
CCN1CCN(c2ccc(S(=O)(=O)N3CCCCC3)cc2NC(=O)CCNC(C)=O)CC1,x,x,7.8%,-0.1,-18.9%,x
COc1ccc(OCCCC(=O)Nc2cc(Cl)ccc2-n2cncn2)cc1,44.7µM*,7.5%,3.8%,-0.9,-13.8%,0.0%
Cc1ccc(S(=O)(=O)CCC(=O)OCC(=O)c2cc(C)ccc2C)cc1,23.8%[12.7 µM],1.5%,47.3%,-1.2,0.7%,4.7%
CCS(=O)(=O)c1nc(S(=O)(=O)c2ccc(C)cc2)c(N2CC(C)OC(C)C2)s1 (centres undefined),x,-1.6%,56.4%,1.6,2.0%,x
Cc1ccccc1OCC(O)Cn1c2ccccc2c2ccccc21 (centres undefined),61.9%,6.3%,55.6%,x,8.8%,8.1%
O=C1CCCC(O)=C1C(C#Cc1ccccc1)C1=C(O)CCCC1=O,0.891µM*,0.3%,u,u,15.8µM*,0.8%
O=C(O)CC1=C(Nc2ccccc2)C(=O)N(c2ccccc2)C1c1ccc(F)cc1 (centres undefined),31.6µM*,-37.1%,6.5%,-4.1,-31.4%,-1.4%
N#C/C(=C/c1ccc(F)cc1)C(N)=S,5.62µM*,-15.4%,-3.7%,6.9,-8.1%,46.9%
CCOc1ccc(NC(=S)NC(=O)c2c(Br)cnn2C)c([N+](=O)[O-])c1,28.2µM*,u,u,-4.4,u,-17.6%
COc1ccccc1Nc1n[nH]c(=S)s1,1.26µM*,20µM*,22.4µM*,-78.1*,3.98µM*,-10.9%

# Assay outcomes as filed in PubChem.
